Source: PubChem BioAssay

Each compound was assayed against Alpha-2C adrenergic receptor (Homo sapiens) (UniProt P18825) (assay: modulators of alpha2C/GIRK thallium flux, primary screen, cell-based, HEK293 alpha2C/GIRK1/2 (AID 624;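 note: slope of fluorescence ratio to pre-addition baseline per second over 15 to 24 s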)). Settings: thallium flux BTC fluorescence, at 10 µM, actives lie on both sides;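 active = fluorescence slope after compound addition differing from the mean of all screened samples at 99.7% confidence, in either direction; inactive = the rest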.
Chain of Alpha-2C adrenergic receptor (Homo sapiens) (P18825 whole entry, looked up): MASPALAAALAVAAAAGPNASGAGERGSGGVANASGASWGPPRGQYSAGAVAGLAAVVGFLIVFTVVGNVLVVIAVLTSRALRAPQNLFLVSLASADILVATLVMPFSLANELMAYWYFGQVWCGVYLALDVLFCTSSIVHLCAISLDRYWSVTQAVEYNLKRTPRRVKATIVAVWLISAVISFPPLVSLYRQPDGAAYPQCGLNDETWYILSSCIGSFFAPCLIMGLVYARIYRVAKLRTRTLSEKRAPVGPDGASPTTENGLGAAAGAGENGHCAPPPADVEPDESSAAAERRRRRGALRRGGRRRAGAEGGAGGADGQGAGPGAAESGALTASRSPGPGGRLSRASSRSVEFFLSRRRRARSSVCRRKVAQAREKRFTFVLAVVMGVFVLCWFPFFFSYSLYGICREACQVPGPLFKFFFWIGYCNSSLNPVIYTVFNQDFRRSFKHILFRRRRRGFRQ

slope, inactive:
CCOC(=O)N1CCN(C(=O)CN(Cc2ccccc2)S(=O)(=O)c2ccc(OC)c(C)c2)CC1 0.00442, COC(=O)c1ccc(COC(=O)c2c(C)nn(Cc3ccccc3Cl)c2Cl)o1 0.00741, O=C(Nc1cccnc1)c1cc2c(ccc3ccccc32)o1 0.00441, Clc1ccc(OCc2nnc(SCCN3CCCCC3)n2Cc2ccco2)cc1 0.00483, O=C(/C=C/N1CCOCC1)c1ccc(-c2ccccc2)cc1 0.00595, COc1cccc(N2C(=O)N(c3ccccc3Cl)C3CS(=O)(=O)CC32)c1 (stereo unspecified) 0.00497, O=C(NCc1cccs1)c1cc2c(s1)CS(=O)(=O)C2 0.00763, CC(C)CC(c1nnnn1C(C)(C)C)N1CCN(C2CCCC2)CC1 (stereo unspecified) 0.00477, Cc1cc(C(=O)COC(=O)CCc2nc3ccccc3s2)c(C)n1C 0.00538, Cc1cc(C)n2nc(SCC(=O)N(C)Cc3ccccc3)nc2n1 0.00539, CCCCCCC(c1c(C)n(C)n(-c2ccccc2)c1=O)c1c(C)n(C)n(-c2ccccc2)c1=O 0.00514, c1ccc2c(-c3nc(-c4ccncc4)no3)cccc2c1 0.00497, CNC(=O)c1ccc2nc(NC(C)=O)sc2c1 0.00564, O=C(c1ccccc1)c1ccc(N2CCNCC2)cc1 0.00569, N#Cc1c(-c2ccc3c(c2)OCO3)csc1N 0.00604, Cc1ccc(Cn2c(SCC(N)=O)nc3c2c(=O)n(C)c(=O)n3C)cc1 0.00505
